In the library only some 19% were active in any assay of this set; here they are far more common.
TDP1 cell noCPT = qHTS for Inhibitors of human tyrosyl-DNA phosphodiesterase 1 (TDP1): qHTS in cells in absence of CPT; Potency, µM (top dose mostly 46.2 µM), for inactives: at the top dose activity change, negative = growth inhibition, most hits filed as inhibitors; DT40 Tdp1-/- hTDP1 cells, no CPT, ATP luminescence, 48 h; 420,000 compounds, 15% hits; also: potency is read from the fitted curve at half-maximal effect; % is scaled to controls: 0 for no effect and ±100 for the full control effect; nearly all actives have a fitted effect of over 55% in size
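Compound effects on proliferation are scored in DT40 Tdp1-/-;hTDP1 cells in the absence of CPT. ATP levels (CellTiter-Glo luminescence) are recorded after a ≥48 hr, 37 °C incubation.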
TDP1 cell CPT = qHTS for Inhibitors of human tyrosyl-DNA phosphodiesterase 1 (TDP1): qHTS in cells in presence of CPT | chicken DT40 Tdp1-/-;hTDP1 cells + 20 nM CPT, ATP luminescence, 48 h | Potency, µM (top dose mostly 46.2 µM), for inactives: at the top dose activity change, negative = growth inhibition, usual class: inhibitors | 420,000 compounds, 12% hits; also: potency is read from the fitted curve at half-maximal effect; % is scaled to controls: 0 for no effect and ±100 for the full control effect; nearly all actives have a fitted effect of over 55% in size
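Chicken DT40 Tdp1-/- cells stably complemented with human TDP1 were seeded at 400 cells/well in medium containing 20 nM camptothecin, exposed to pin-transferred compounds, and grown at 37 °C for at least 48 hr. Viability was read as ATP luminescence.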
TDP1 block = qHTS Assay for Inhibitors of Tyrosyl-DNA Phosphodiesterase (TDP1); 350,000 compounds, 0.28% hits; Potency, µM (titrated, usually from 130 µM), without a hit: at the top dose activity change, negative = inhibition, most hits filed as inhibitors; Tyrosyl-DNA phosphodiesterase 1 (Homo sapiens), Q9NUW8; recombinant TDP1, AlphaScreen DNA substrate cleavage; also: potency is read from the fitted curve at half-maximal effect; % is scaled to controls: 0 for no effect and ±100 for the full control effect; nearly all actives have a fitted effect of over 40% in size
Target sequence (Q9NUW8 whole entry, looked up): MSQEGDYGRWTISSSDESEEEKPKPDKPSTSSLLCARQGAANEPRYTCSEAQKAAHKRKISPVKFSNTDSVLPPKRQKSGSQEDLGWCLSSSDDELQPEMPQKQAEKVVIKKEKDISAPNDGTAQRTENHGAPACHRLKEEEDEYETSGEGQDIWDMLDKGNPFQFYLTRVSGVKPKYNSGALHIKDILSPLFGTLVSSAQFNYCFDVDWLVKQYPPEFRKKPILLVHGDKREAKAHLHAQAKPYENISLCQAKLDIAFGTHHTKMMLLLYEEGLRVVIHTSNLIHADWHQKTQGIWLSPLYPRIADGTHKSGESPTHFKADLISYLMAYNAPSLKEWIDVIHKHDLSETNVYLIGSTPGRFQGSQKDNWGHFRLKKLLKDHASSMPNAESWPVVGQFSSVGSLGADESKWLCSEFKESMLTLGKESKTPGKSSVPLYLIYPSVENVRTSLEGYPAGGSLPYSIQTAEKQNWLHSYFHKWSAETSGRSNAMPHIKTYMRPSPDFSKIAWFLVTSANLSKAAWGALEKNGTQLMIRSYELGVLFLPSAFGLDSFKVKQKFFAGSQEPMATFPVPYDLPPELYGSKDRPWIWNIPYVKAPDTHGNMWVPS
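Recombinant E. coli-expressed Tdp1 (1 nM) preincubated with compound 15 min at RT, then 5'-biotin/3'-phosphotyrosine-FITC DNA substrate (15 nM) added for 5 min. AlphaScreen beads (10 ug/ml) added, 10 min RT; tyrosine-FITC cleavage read as signal loss.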
TGFb SMAD3 inh = qHTS for Inhibitors of TGF-b; HepG2 CAGA-GFP TGF-b/SMAD3 reporter, GFP fluorescence, 18 h; TGF-beta stimulated, 500 pg/mL final; Potency, µM (series often up to 46.1 µM), without a hit: top-dose activity, negative = inhibition, hits mostly inhibitors; 410,000 compounds, 1.2% hits; also: potency is read from the fitted curve at half-maximal effect; % is scaled to controls: 0 for no effect and ±100 for the full control effect; nearly all actives have a fitted effect of over 65% in size
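Cell-based qHTS in HEPG2 carrying a CAGA-GFP Smad reporter; compounds added before 500 pg/mL final TGF-beta, 18 h incubation at 37 degrees C, GFP fluorescence quantified per cell by imaging cytometry.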
IL-1B inflam inh = qHTS for Inhibitors of Inflammasome Signaling: IL-1-beta AlphaLISA Primary Screen | THP-1 LPS/ATP IL-1B secretion, AlphaLISA, 16 h; stronger effect = lower value | activity change, % at 57.5 µM | 360,000 compounds, 4.7% hits; in the data active = activity change below about -50%; inconclusive = mostly about -30% to -49%; also: % is scaled to controls: 0 for no effect and ±100 for the full control effect
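Secreted IL-1B measured by AlphaLISA bead assay after 16 h compound exposure of THP-1 cells; compounds (final up to 57.5 uM) added 1 h before LPS (250 ng/mL) and ATP (1.25 mM) stimulation; lower signal means less secretion.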
HepG2 tox = qHTS for Inhibitors of TGF-b: Cytotox Counterscreen; HepG2 CAGA-GFP viability, ATP luminescence, 18 h; Potency, µM (series often up to 46.1 µM), for the others: top-dose activity change, negative = cytotoxicity, usual class: cytotoxic; 410,000 compounds, 0.76% hits; AID 588856, 2011; also: potency is read from the fitted curve at half-maximal effect
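HepG2 CAGA-GFP cells (1000/well, DMEM with 1% FBS) received compound, then TGF-beta at 500 pg/mL final, and were incubated 18 hours at 37 degrees C. Viability was read by CellTiter-Glo luminescence. Media-only wells were set as complete cell-killing and DMSO as no toxicity.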
Active calls of the source: *; ? = inconclusive; nt = no result shown; ! = not confirmed by another sample; [ ] = remark or other dose. Unless noted, calls follow the shape of the dose curve; as a rule, active = well fitted curve in the direction sought with a large enough effect; inconclusive = small, poorly fitted or top-dose-only effect, or another doubt; inactive = no such curve, though single readings can be large; an effect the other way counts as inactive or inconclusive.

SMILES	TDP1 cell noCPT	TDP1 cell CPT	TDP1 block	TGFb SMAD3 inh	IL-1B inflam inh	HepG2 tox
CCN(c1ccccc1)S(=O)(=O)c1ccc(Cl)c(NC(=O)CNC(C)c2ccccc2)c1 (centres undefined)	?	21µM*	0%	-17%	-10	3%
O=C(CCOc1ccccc1)Nc1ccc(S(=O)(=O)Nc2ncccn2)cc1	2%	-2%	0%[56.1 µM]	-13%	22	-4%
CCN(Cc1ccccc1)S(=O)(=O)c1ccc(C(=O)Nc2nnc(C3CC3)o2)cc1	16µM*	?	10%	-12%	36	-34%
COc1ccc(-n2c(=O)c3c(c4cc(OC)ccc4n3C)n(CCC(C)C)c2=O)cc1	-29%	-26%	-3%	0%	nt	-11%
O=[N+]([O-])c1cc(Cl)c2cccnc2c1O	18µM*	?	8%	?	126	-26%
COc1ccccc1C(=O)Nc1ccnn1C1CCN(C/C=C/c2ccc(F)cc2)CC1	?	?	-2%	0%	-23	-26%
Cc1ccc(S(=O)(=O)N2C[C@@H](C)[C@]3(C2)[C@H](O)[C@H](OC(=O)Nc2cccs2)C[C@H]2C(=O)N(c4ccccc4)C(=O)[C@H]23)cc1	16µM*	23µM*	nt	?	-109*	-5%
O=C(Nc1ccccc1)N1CCN(Cc2ccc(Cl)cc2)CC1	?	?	4%	1%	-10	-4%
CCOc1ccc(S(=O)(=O)N2CCN(CN3C(=O)CC4(CCCC4)C3=O)CC2)cc1	19%	-21%	0%[56.1 µM]	-3%	7	6%
Nc1nc(=S)c2ncn(C3OC(CO)C(O)C3O)c2[nH]1 (centres undefined)	8.2µM*	4.1µM*	?	?	14	-63%
O=C(/C=C(\O)c1ccccc1)c1ccccc1O	8.2µM*	16µM*	10%[56.1 µM]	nt	nt	nt
CCOc1cc(CNC2CCCC2)cc(Cl)c1OCc1ccc(F)cc1	23µM*	15µM*	6%	?	-80*	11µM*
COCCN1CCN(Cc2cn(C)nc2-c2cccc(Cl)c2)CC1	-12%	14%	9%	-2%	9	2%
CCN1C(=O)/C(=C\C=C\c2ccccc2[N+](=O)[O-])SC1=S	12µM*	26µM*	9%	2%	-21	9%
COc1ccc(CN2CCN(C3CCSCC3)CC2CCO)c(C)c1C (centres undefined)	16µM*	18µM*	-3%	4%	-4	-14%
COc1ccc(C2CC(=O)c3cc(OC)ccc3O2)cc1 (centres undefined)	?	-27%	nt	13%	-26	-9%
COc1ccc(-n2ncc3c2CC(C)(C)CC3NC(=O)c2c(C)cc(=O)oc2C)cc1 (centres undefined)	?	26µM*	1%	4%	-2	4%
CCc1ccc(NC(=O)NCC2CCN(Cc3cccc(Cl)c3)CC2)cc1	13µM*	?	nt	-1%	-17	-26%
COCC(=O)N1CCC2(CC1)CCN(c1ccccc1)CC2	-10%	-4%	nt	nt	nt	nt
COc1ccc(N2CC(NC(=O)/C=C\c3ccc(OC)c(OC)c3)CC2=O)cc1 (centres undefined)	-5%	-13%	5%	19%	nt	-1%
CN(C(=O)c1ccc(NC(=O)Cc2ccc(NC(=O)C3CCN(C(=O)C4CCCC4)CC3)cc2)cc1)C1CCCC1	?	?	nt	-9%	-17	-20%
CCCCOc1ccc(C2=NNC(=O)CC2)cc1	-4%	-24%	2%	?	-20	-17%
CC(=O)Nc1ccc(OCC(O)Cn2nc(C)c(C(C)=O)c2C)cc1 (centres undefined)	-3%	5%	1%	-8%	16	-33%
CCC(=O)N1CCc2cc(S(=O)(=O)NC(C(=O)NCCc3ccc(Cl)cc3)C(C)C)ccc21 (centres undefined)	-10%	-17%	2%	1%	nt	-2%
O=[N+]([O-])/C=C/c1cc2ccccc2[nH]1	18µM*	21µM*	1%	?	-4	20µM*
SMILES	TDP1 cell noCPT	TDP1 cell CPT	TDP1 block	TGFb SMAD3 inh	IL-1B inflam inh	HepG2 tox
Nc1ncnc2c1ncn2[C@@H]1O[C@H](C(=O)N2CCN(CC(=O)Nc3cccc4c3CNC4=O)CC2)[C@@H](O)[C@H]1O	nt	nt	10%	nt	nt	nt
Cc1c(N2C(=O)/C(=C\c3ccccc3O)SC2=S)c(=O)n(-c2ccccc2)n1C	?	7.3µM*	-2%	?	?	-51%
O=C1CC(c2ccc(OCCCCCOc3ccc(C4CC(=O)NC4=O)cc3)cc2)C(=O)N1 (centres undefined)	?	-27%	0%	?	-131*	-9%
Cc1ccc(C(=O)NCC(c2cccnc2)N2CCc3ccccc32)cc1C (centres undefined)	15µM*	7.3µM*	0%	?	nt	-24%
Cc1noc(C)c1C(=O)NCCc1ccc(Cl)cc1	-6%	5%	1%	-10%	-2	0%
CCOC(=O)c1ccc(NC(=O)c2nsc3ccccc23)cc1	?	18µM*	-5%	nt	nt	-55%
COC(=O)[C@@H]1CCCN1S(=O)(=O)Cc1ccccc1	-6%	-30%	nt	-5%	nt	0%
c1ccc2c(c1)Cc1cc3ccccc3nc1-2	21µM*	?	6%	11%	13	7%
Fc1ccc(NC(=S)NC2CCN(Cc3ccccc3)CC2)cc1	?	?	-1%	-6%	5	4%
CCOC(=O)c1[nH]c(C)c(CCC(=O)N2CCN(c3cc(C)ccc3C)CC2)c1C	23µM*	?	8%	?	nt	-30%
COc1ccc(-n2c(CNC(=O)c3cccc4ccccc34)nnc2SC)cc1	-21%	9%	nt	nt	nt	nt
O=C(NCCS(=O)(=O)N1CCN(c2ccc(F)cc2)CC1)c1cccc(C(F)(F)F)c1	18µM*	?	2%	-11%	nt	-12%
O=C(CSC1=Nc2ccccc2C2CC=NN12)Nc1ccc2c(c1)OCO2 (centres undefined)	23µM*	7.3µM*	6%	?	?	-55%
CC(O)(COc1ccccc1)c1ccc2c(c1)CN(Cc1cccc3ncccc13)CCO2 (centres undefined)	?	-11%[9.04 µM]	nt	nt	nt	nt
CCOCCc1nn2c(=O)cc(COC(=O)CNC(=O)c3ccc(F)cc3)nc2s1	-3%	5%	6%	-4%	nt	2%

Compound activity from PubChem BioAssay.
